PubChem BioAssay AID686978 (National Center for Advancing Translational Sciences (NCATS), 2013)
“And” between values parts separate entries of the source, which are not always exact repeats. Equal values may be shown once. The campaign covered roughly 420,000 compounds. About 64,000 (15%) were called active. Not shown: some 27% with an inconclusive outcome. The call rests on the fitted dose curve; in most records, active means well fitted inhibition curve with a large enough effect; inconclusive means small, poorly fitted or top-dose-only effect; inactive means flat fitted curve, though single readings scatter. These entries were drawn from the full list. Entries that show only a call come without a potency.

Assay: qHTS for Inhibitors of human tyrosyl-DNA phosphodiesterase 1 (TDP1): qHTS in cells in absence of CPT; further: nearly all actives have a fitted effect of over 55% in size
Settings: DT40 Tdp1-/- hTDP1 cells, no CPT, ATP luminescence, 48 h; activity change, negative = growth inhibition: at 46.2 µM (top of the series)
Procedure, shortened: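 Growth of hTDP1-complemented DT40 Tdp1-knockout cells is measured by ATP luminescence after at least 48 hr compound exposure at 37 °C, with DMSO substituting for the 20 nM CPT used in the parallel screen.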
Potency means the concentration at half of the fitted maximal effect.

Row | SMILES | Potency
1 | Cc1cc(NC(=O)CCC(=O)N(CC(=O)NC2CCCC2)c2ccc(F)cc2)no1 | inactive
2 | CN(C)CCNC(=O)Nc1cccc(Cl)c1Cl | inactive
3 | COc1ccc(C(=O)OCC(=O)Nc2cc(C)on2)cc1F | inactive
4 | Cc1ccccc1NC(=O)Cn1c(=O)n(Cc2ccco2)c(=O)c2ccc(C(=O)NC3CCCC3)cc21 | inactive
5 | COC(=O)c1cc(NC(=O)CN2CCN(C(C)=O)CC2)cc(C(=O)OC)c1 | inactive
6 | COc1ccc(-n2c(Cc3cccn3C)nnc2SCC(=O)Nc2cc(C)cc(C)c2)cc1 | inactive
7 | CCCC(=O)N1CCC1(C)C(=O)NCc1ccc(SC)cc1 (configuration not stated) | inactive
8 | O=C(CN1CCN(C(=O)c2cccc(F)c2)CC1)Nc1ccccc1F | inactive
9 | Cc1cccc(NC(=O)c2cc(S(=O)(=O)N3CCC4(CC3)OCCO4)ccc2F)c1 | inactive
10 | CN(C)CCCOc1ccc(-c2ccc3nccn3c2)cn1 | inactive
11 | COc1cc(CNCCSc2nnnn2C)ccc1OCc1ccc(Cl)cc1Cl | 23.1 µM (active)
12 | COc1ccccc1CCNC(=O)c1cccn1-c1nnc(N2CCCCC2)s1 | 1.64 µM (active)
13 | Cc1ccc(S(=O)(=O)NCC(=O)Nc2ccc3c(c2)OCCO3)cc1 | inactive
14 | CCn1c(/C=C/c2ccc([N+](=O)[O-])o2)nc2ccccc2c1=O | 2.59 µM (active)
15 | CCCNC(=O)c1cc2c(c(-c3cccc(-c4ccc(C#N)cc4)c3)n1)[C@@H](CCO)N(C(=O)CC)C2 | 18.4 µM (active)
16 | COc1ccc(OC)c(C(C)NC(=S)Nc2ccc(S(=O)(=O)Nc3ncccn3)cc2)c1 (configuration not stated) | inactive
17 | C=CCNC(=O)c1csc(-c2ccccc2)n1 | inactive
18 | CCc1cccc(NC(=O)CCC(=O)O)c1 | inactive
19 | CCOCCCNC(=O)C1(O)c2cc(Br)ccc2NC(=O)N1c1ccc(C)c(C)c1 (configuration not stated) | inactive
20 | COc1ccc(/C=N/S(=O)(=O)c2ccccc2)cc1OC | inactive
21 | CCOc1ccc(CN2CCC(n3nccc3NC(=O)C3CC3)CC2)cc1CO | inactive

Row | SMILES | Potency
22 | COc1ccc(-c2cn(-c3ccc(C)cc3)c(=O)n2CC(=O)Nc2ccc(OC)c(OC)c2)cc1 | inactive
23 | COC(=O)[C@]12CCCCC=C1N(Cc1ccco1)C(=O)[C@H](CC(=O)NCCCCc1ccccc1)C2 | 16.4 µM (active)
24 | CN(C)CCCN(C(=O)c1ccc(S(=O)(=O)N2CCCCCC2)cc1)c1nc2ccc(Br)cc2s1 | 18.4 µM (active)
25 | O=C(Oc1ccc([N+](=O)[O-])cc1)c1ccc2ccccc2n1 | inactive
26 | Cn1cnnc1Sc1ccc(S(C)(=O)=O)cc1[N+](=O)[O-] | inactive
27 | CCCCn1c(N)c(N(CCOC)C(=O)c2cccc(S(=O)(=O)N(C)c3ccccc3)c2)c(=O)[nH]c1=O | inactive
28 | Cc1cc(C)cc(NC(=O)NCc2ccccn2)c1 | inactive
29 | Cc1cc([N+](=O)[O-])ccc1NC(=O)C1CCCO1 (configuration not stated) | inactive
30 | Cc1cc(C)c2nc(-c3ccco3)cc(C(=O)O)c2c1 | inactive
31 | Cc1cccc(OCCC(=O)Nc2ccccc2C(N)=O)c1 | 11.6 µM (active)
32 | CC1CC(C)CN(CC(=O)Nc2ccc(S(N)(=O)=O)cc2)C1 (configuration not stated) | inactive
33 | O=[N+]([O-])c1ccccc1S(=O)(=O)Nc1cccc2cccnc12 | 2 µM (active) and 2.59 µM (active)
34 | COc1cc(/C=N\NC(=O)c2nonc2N)c(OC)cc1Br | 29.1 µM (active)
35 | Cc1cc(=O)oc2ccc(OCC(=O)O)cc12 | inactive
36 | COc1cccc(/C=N/NC(=O)C(=O)N2CCCC2)c1 | inactive
37 | COc1ccccc1CNC(=O)C1CCN(c2nc3ccccc3o2)CC1 | inactive
38 | Cc1cc(NC(=O)CSC2=NS(=O)(=O)c3cc(Cl)ccc3N2)no1 | inactive
39 | C#CCOCCOCCOCCNc1nc(N2CCN(C(=O)[C@H](CCCCN)n3cc(CCC(=O)O)nn3)CC2)nc(N2CCN(C(=O)[C@H](CCCCN)n3cc(CC(C)O)nn3)CC2)n1 (some centres not stated) | inactive
40 | Cc1ccc(CNC(=O)C2CCCN2C(=O)NCc2ccccc2)cc1 (configuration not stated) | inactive
41 | O=[N+]([O-])c1ccccc1NCc1ccccc1Cl | inactive
42 | CC1(C)C2CCC1(CS(=O)(=O)NCCc1c[nH]c3ccccc13)C(=O)C2 (configuration not stated) | inactive

Row | SMILES | Potency
43 | O=C(O)c1ccc(/C=N/NC(=O)c2ccc(Br)cc2)cc1 | inactive
44 | COC(=O)C1=C(C(=O)OC)[C@@H]2N(C)c3ccccc3[C@@]23C[C@@H](C(=O)OC)N(C(C)=O)C3=N1 | inactive
45 | CC1CCCN(c2csc3ccc(F)cc3c2=O)C1 (configuration not stated) | inactive
46 | O=C(COC(=O)CNC(=O)C1CCCCC1)Nc1cccc(F)c1 | inactive
47 | CCCCCN(C(=O)NC(=O)Nc1ccccc1OC)S(C)(=O)=O | inactive
48 | CCc1nn(CC(=O)N2CCN(c3cccc(C(F)(F)F)c3)CC2)c(=O)c2cc3occc3n12 | inactive
49 | O=C(Cn1nnc(-c2ccccc2)n1)NCc1ccc2c(c1)OCO2 | inactive
50 | CCCCC(=O)Nc1nnc(S(=O)(=O)N(C)Cc2ccco2)s1 | inactive
51 | CCCCc1ccc(S(=O)(=O)NC(=O)C2(C)CCN2C(=O)c2c(C)noc2C)cc1 (configuration not stated) | inactive
52 | CCC(=O)Nc1ccc(-c2ccc(N3CCCCC3)nn2)cc1 | inactive
53 | CC1=C(C(N)=O)C(c2sccc2C)n2nnnc2N1 (configuration not stated) | inactive
54 | Cn1c(SCC(=O)c2cccs2)nnc1-c1ccco1 | inactive
55 | COc1ccc(-c2cc(C(F)(F)F)n3nc(-c4ccccc4)cc3n2)cc1OC | 16.4 µM (active)
56 | COc1ccc(C(=O)O)cc1S(=O)(=O)NC1CCN(Cc2ccccc2)CC1 | inactive
57 | COc1ccc(Cl)cc1C(=O)NNC(=S)NC(=O)/C=C/c1ccco1 | 23.1 µM (active)
58 | C[C@H](CO)N1C[C@H](C)[C@@H](CN(C)C(=O)c2cccc(F)c2)Oc2cc(-c3cncnc3)ccc2S1(=O)=O | inactive
59 | Cc1noc(C)c1S(=O)(=O)Nc1ccc(C(=O)O)cc1 | inactive
60 | COc1ccc(CCCNC(=O)C2Cc3c(-c4cccc(C(N)=O)c4)ccnc3O2)cc1 (configuration not stated) | 16.4 µM (active)
61 | O=c1cc(CCl)nc2scc(-c3ccccc3)n12 | 16.4 µM (active)
62 | O=CN1CCN(C(=O)c2ccc3c(c2)OCO3)CC1 | inactive
